This note sets out measurements from PubChem BioAssay (EPA / NIEHS).

Read-out in assay [1]: Pyruvate Dehydrogenase Kinase 4 (PDK4), PDK4 (gene 5166)
In words: LTEA_HepaRG_PDK4: Life Technologies and Expression Analysis (LTEA) Assay for Pyruvate Dehydrogenase Kinase 4 (PDK4) using HepaRG (AID 2283525). Conditions: mRNA level, 48 h; actives raise or lower the signal. An outline of the steps: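 HepaRG cells plated 48 h, then switched to serum-free induction medium and exposed in duplicate for 48 h to 8 half-log concentrations from 100 uM in 0.5% DMSO. PDK4 mRNA measured by qRT-PCR, normalized to ACTB, GAPDH and POLR2A; bidirectional fit versus DMSO.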

Read-out in assay [2]: NAD(P)H dehydrogenase [quinone] 1 (NQO1), NQO1 (gene 1728)
Nature of the assay: LTEA_HepaRG_NQO1: Life Technologies and Expression Analysis (LTEA) Assay for NAD(P)H dehydrogenase [quinone] 1 (NQO1) using HepaRG (AID 2283526). Conditions: mRNA level, 48 h; actives raise or lower the signal. The method, boiled down:
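Differentiated HepaRG cells, plated 48 h and then switched to serum-free induction medium, were exposed in duplicate for 48 h to 8-point half-log concentrations up to 100 uM in 0.5% DMSO. mRNA measured by qRT-PCR, normalized to ACTB, GAPDH, POLR2A; bidirectional fit versus DMSO.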

Read-out in assay [3]: succinate dehydrogenase complex iron sulfur subunit B (SDHB), SDHB (gene 6390)
Nature of the assay: LTEA_HepaRG_SDHB: Life Technologies and Expression Analysis (LTEA) Assay for succinate dehydrogenase complex iron sulfur subunit B (SDHB) using HepaRG (AID 2283528). Conditions: mRNA level, 48 h; actives raise or lower the signal. An outline of the steps: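 A human HepaRG culture in serum-free induction medium received test chemicals for 48 h over an eight-point range capped at 100 uM. SDHB expression change was quantified by qRT-PCR.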

Read-out in assay [4]: Signal transducer and activator of transcription 3 (Homo sapiens) (UniProt P40763)
In words: LTEA_HepaRG_STAT3: Life Technologies and Expression Analysis (LTEA) Assay for Signal transducer and activator of transcription (STAT3) using HepaRG (AID 2283529). Conditions: mRNA level, 48 h; actives raise or lower the signal. The method, boiled down: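 Differentiated HepaRG cells, serum-free induction medium, dosed 48 h in duplicate, 8 half-log concentrations from 100 uM in 0.5% DMSO. STAT3 mRNA by qRT-PCR, normalised to ACTB, GAPDH, POLR2A; bidirectional fit versus DMSO.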

Read-out in assay [5]: sulfotransferase 2A1 (SULT2A1), SULT2A1 (gene 6822)
Nature of the assay: LTEA_HepaRG_SULT2A1: Life Technologies and Expression Analysis (LTEA) Assay for sulfotransferase 2A1 (SULT2A1) using HepaRG (AID 2283531). Conditions: mRNA level, 48 h; actives raise or lower the signal. An outline of the steps: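 Cells were plated and cultured 48 h, switched to serum-free induction medium, then dosed in duplicate for 48 h (8 concentrations, max 100 uM). RNA was isolated and SULT2A1 expression measured by qRT-PCR; gain or loss of signal fitted relative to DMSO.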

Read-out in assay [6]: Transforming Growth Factor (TGFA), TGFA (gene 7039)
In words: LTEA_HepaRG_TGFA: Life Technologies and Expression Analysis (LTEA) Assay for Transforming Growth Factor (TGFA) using HepaRG (AID 2283532). As to conditions: mRNA level, 48 h; actives raise or lower the signal. The method, boiled down:
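Differentiated HepaRG cells exposed 48 hours in serum-free induction medium, 0.5% DMSO vehicle, 8-point half-log series from 100 uM, in duplicate. TGFA mRNA by TaqMan qRT-PCR, normalised to ACTB, GAPDH, POLR2A; bidirectional fit versus DMSO.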

Read-out in assay [7]: Transforming Growth Factor (TGFB1), TGFB1 (gene 7040)
In words: LTEA_HepaRG_TGFB1: Life Technologies and Expression Analysis (LTEA) Assay for Transforming Growth Factor (TGFB1) Transporter using HepaRG (AID 2283533). Conditions: mRNA level, 48 h; actives raise or lower the signal. The method, boiled down: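 Expression change of TGFB1 in human HepaRG cells is measured after a 48 h chemical exposure, up to 100 uM in 0.5% DMSO vehicle. Curves are fitted in both directions relative to the DMSO baseline.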

Read-out in assay [8]: Tumor necrosis factor receptor 1 (TNFRSF1A), TNFRSF1A (gene 7132)
In words: LTEA_HepaRG_TNFRSF1A: Life Technologies and Expression Analysis (LTEA) Assay for Tumor necrosis factor receptor 1 (TNFRSF1A) using HepaRG (AID 2283535). Conditions: mRNA level, 48 h; actives raise or lower the signal. An outline of the steps:
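Expression of TNFRSF1A in human HepaRG liver cells was measured by qRT-PCR 48 h after chemical dosing (maximum 100 uM). Bidirectional curve fitting used 0.5% DMSO as baseline.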

Read-out in assay [9]: Thyroid Hormone Responsive (THRSP), THRSP (gene 7069)
In words: LTEA_HepaRG_THRSP: Life Technologies and Expression Analysis (LTEA) Assay for Thyroid Hormone Responsive (THRSP) using HepaRG (AID 2283536). As to conditions: mRNA level, 48 h; actives raise or lower the signal. An outline of the steps:
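Differentiated HepaRG cells treated 48 h in serum-free induction medium with 8 half-log concentrations up to 100 uM (0.5% DMSO), duplicates. THRSP mRNA by TaqMan qRT-PCR normalised to ACTB, GAPDH, POLR2A; bidirectional fit versus DMSO.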

Read-out in assay [10]: UDP glucuronosyltransferase (UGT1A1), UGT1A1 (gene 54658)
In words: LTEA_HepaRG_UGT1A1: Life Technologies and Expression Analysis (LTEA) Assay for UDP glucuronosyltransferase (UGT1A1) using HepaRG (AID 2283538). Conditions: mRNA level, 48 h; actives raise or lower the signal. The method, boiled down: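 Differentiated human HepaRG cells in serum-free induction medium were exposed in duplicate for 48 h to eight half-log concentrations up to 100 uM in 0.5% DMSO. UGT1A1 mRNA was quantified by TaqMan qRT-PCR, normalized to ACTB, GAPDH and POLR2A, and fitted bidirectionally against DMSO.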

Read-out in assay [11]: UDP glucuronosyltransferase (UGT1A6), UGT1A6 (gene 54578)
Nature of the assay: LTEA_HepaRG_UGT1A6: Life Technologies and Expression Analysis (LTEA) Assay for UDP glucuronosyltransferase (UGT1A6) using HepaRG (AID 2283539). Conditions: mRNA level, 48 h; actives raise or lower the signal. The method, boiled down: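 Endpoint is UGT1A6 transcript induction or loss in a human liver cell line, quantified by TaqMan qRT-PCR 48 h after dosing. Concentrations ran from 100 uM downward in half-log steps in 0.5% DMSO; activity was fitted in both directions versus vehicle.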

Read-out in assay [12]: X-box binding protein 1 (XBP1), XBP1 (gene 7494)
In words: LTEA_HepaRG_XBP1: Life Technologies and Expression Analysis (LTEA) Assay for X-box binding protein 1 (XBP1) using HepaRG (AID 2283540). As to conditions: mRNA level, 48 h; actives raise or lower the signal. The method, boiled down:
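Human HepaRG monolayers receive test chemical for 48 h across an eight-point half-log series starting at 100 uM. XBP1 mRNA gain or loss is scored against DMSO by qRT-PCR.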

Assay [13] is described as follows: LTEA_HepaRG_LDH_cytotoxicity: Cytotoxicity Assessment in the Life Technologies and Expression Analysis (LTEA) Assay (AID 2283563; active = hit-call score of the fitted dose curve at least 0.9, where 1 is the maximum). An outline of the steps: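 Human HepaRG hepatic cells are treated with test chemicals for 48 h at up to 100 uM in 0.5% DMSO. Cytotoxicity is scored from medium LDH against the vehicle control.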
Assay [14] in a line: ATG_XTT_Cytotoxicity: Cytotoxicity Assessment in the Attagene TRANS-FACTORIAL HepG2 Assay (AID 2283584; active = hit-call score of the fitted dose curve at least 0.9, where 1 is the maximum). An outline of the steps:
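Transfect HepG2 with GAL4-UAS reporter units, dose compound, incubate 24 h, then measure viable cell number by XTT. Fit concentration response against DMSO baseline.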

Assay [15] is described as follows: TOX21_p53_BLA_p2_viability: Viability Assessment in the Tox21 HCT-116 p53 Agonism Beta-lactamase Assay, Phase 2 (AID 2283591; active = hit-call score of the fitted dose curve at least 0.9, where 1 is the maximum;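 note: compound exposure lasted 16 h at 37 °C; actives lower the ATP signal meaning cytotoxicity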). The method, boiled down: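 HCT116 p53-bla cells, 4000/well, dosed after 5 h plating (217-fold dilution of DMSO stocks) and incubated 16 h at 37C. Viability taken as cellular ATP by CellTiter-Glo luminescence after 30 min RT; signal loss marks cytotoxicity.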

For assay [16], the target named is Cellular tumor antigen p53 (Homo sapiens) (UniProt P04637). In words: TOX21_p53_BLA_p2_ratio: Tox21 HCT-116 p53 Agonism Beta-lactamase Assay, Ratio, Phase 2 (AID 2283592; active = hit-call score of the fitted dose curve at least 0.9, where 1 is the maximum). An outline of the steps: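 An inducible beta-lactamase reporter in HCT116 cells signals p53 pathway activation. After 16 h chemical exposure at 37C, cells load CCF4-AM substrate for 2 h at room temperature; activity is the cleaved/uncleaved emission ratio relative to DMSO.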

Assay [17] is described as follows: TOX21_p53_BLA_p3_viability: Viability Assessment in the Tox21 HCT-116 p53 Agonism Beta-lactamase Assay, Phase 3 (AID 2283593; active = hit-call score of the fitted dose curve at least 0.9, where 1 is the maximum;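 note: cells exposed to compound for 16 h before reading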). The method, boiled down:
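HCT116 cells, 4000/well, dosed 5 h after plating by pin transfer (217-fold dilution from DMSO stock) and incubated 16 h at 37C, 5% CO2. Viability read as ATP luminescence with CellTiter-Glo after 30 min at room temperature.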

Each structure is given as a SMILES string. Results filed as inconclusive are left out. Activity calls are given as the source filed them. Rule for the calls, unless noted: active = hit-call score of the fitted dose curve at least 0.9, where 1 is the maximum; inactive = score below 0.9.

Chain of Signal transducer and activator of transcription 3 (Homo sapiens) (P40763 whole entry, looked up): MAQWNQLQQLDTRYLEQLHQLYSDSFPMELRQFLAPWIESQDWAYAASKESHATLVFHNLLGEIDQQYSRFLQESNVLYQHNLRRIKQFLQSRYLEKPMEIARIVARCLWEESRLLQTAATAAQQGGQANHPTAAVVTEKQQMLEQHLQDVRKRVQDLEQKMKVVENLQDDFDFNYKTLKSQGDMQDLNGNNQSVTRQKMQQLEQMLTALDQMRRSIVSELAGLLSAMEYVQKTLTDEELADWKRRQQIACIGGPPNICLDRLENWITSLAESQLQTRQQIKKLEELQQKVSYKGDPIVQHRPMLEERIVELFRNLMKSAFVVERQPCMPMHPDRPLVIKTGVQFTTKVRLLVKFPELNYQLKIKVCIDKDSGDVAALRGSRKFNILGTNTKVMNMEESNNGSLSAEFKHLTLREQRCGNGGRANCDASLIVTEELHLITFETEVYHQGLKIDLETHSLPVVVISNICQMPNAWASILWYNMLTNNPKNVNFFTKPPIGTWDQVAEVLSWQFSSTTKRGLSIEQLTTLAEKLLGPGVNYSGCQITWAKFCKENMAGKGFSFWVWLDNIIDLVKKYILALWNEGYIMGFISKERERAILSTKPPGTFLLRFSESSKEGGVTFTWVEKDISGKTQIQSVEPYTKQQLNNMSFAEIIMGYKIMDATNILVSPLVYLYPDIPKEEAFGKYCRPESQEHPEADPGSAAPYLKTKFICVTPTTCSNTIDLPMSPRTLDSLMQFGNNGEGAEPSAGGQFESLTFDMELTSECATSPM
Chain of Cellular tumor antigen p53 (Homo sapiens) (P04637 whole entry, looked up): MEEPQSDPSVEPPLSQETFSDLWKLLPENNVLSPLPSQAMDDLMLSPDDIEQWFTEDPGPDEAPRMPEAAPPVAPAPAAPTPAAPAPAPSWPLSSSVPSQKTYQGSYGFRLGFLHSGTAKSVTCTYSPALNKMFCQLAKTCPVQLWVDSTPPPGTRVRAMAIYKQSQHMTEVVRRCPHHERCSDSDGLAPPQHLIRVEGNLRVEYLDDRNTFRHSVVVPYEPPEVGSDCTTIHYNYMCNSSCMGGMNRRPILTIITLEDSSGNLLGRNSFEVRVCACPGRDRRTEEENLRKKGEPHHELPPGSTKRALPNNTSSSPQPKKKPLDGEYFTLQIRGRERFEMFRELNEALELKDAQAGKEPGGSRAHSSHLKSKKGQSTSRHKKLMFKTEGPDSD

For the molecule `CCCCc1ccccc1`, the outcome in assay [1], in assay [2], in assay [3], in [4], in assay [5] and in assay [6] was inactive. The molecule was classed as inactive in [7], in [8], in [9], in assay [10], in assay [11] and in assay [12]. Moreover, the molecule was classed as inactive in [13] and in assay [14].
As for `CCOP(=S)(OCC)SCSCC`, the molecule was called inactive in assay [1], in assay [2], in assay [3], in assay [4], in assay [5] and in [6]. The result in assay [7], in assay [8], in [9], in [10], in [11] and in assay [12] was inactive. In addition, the result in assay [13] and in assay [14] was inactive.
In the case of `CCOC(=O)c1ccccc1N`, the molecule was called inactive in assay [14].
On the same count and under the same terms, to `N#Cc1ccc(O)cc1` belongs “inactive”.
In the case of `Oc1ccc(I)cc1`, the result in assay [14] was inactive.
Take `O=[N+]([O-])c1cc(Cl)ccc1Cl`: the result in [14] was inactive.
`CN(C)C(=O)Cl`: the molecule was called inactive in assay [1], in [2], in [3], in [4], in [5] and in [6]. Also, the molecule was called inactive in [7], in assay [8], in assay [9], in [10], in assay [11] and in assay [12]. Moreover, the molecule was called inactive in assay [13] and in assay [14].
As to `CC(C)CBr`, in [14], the molecule was called inactive.
For the molecule `COP(=O)(CCC(=O)NCO)OC`, the outcome in assay [14] was inactive.
Still for that read-out and setting: the value for `Clc1ccc(Oc2ccccc2)cc1` was “inactive”.
As to `CCOP(=O)(O)C(N)=O`, the call in [14] was inactive.
On to `CSC(C)(C)C=NO`, for which the outcome in assay [1], in [2], in [3], in assay [4], in assay [5] and in assay [6] was inactive. Moreover, the molecule was classed as inactive in assay [7], in [8], in assay [9], in assay [10], in assay [11] and in [12]. In addition, the molecule was classed as inactive in assay [13] and in [14].
In the case of `CC(O)C#N` (centres undefined), in [14], the outcome was inactive.
The same measure, in the same setting: to `N#C/C=C/c1ccccc1` belongs “inactive”.
Usually AC50 stands for the midpoint of the concentration-response curve, whichever way the signal moves. Consider `CCOP(=S)(Oc1ccc([N+](=O)[O-])cc1)c1ccccc1` (centres undefined), for which the molecule was classed as inactive in [1], in assay [3], in [4], in [5], in assay [6] and in assay [7]. Further, the result in assay [8], in assay [11], in assay [12], in [13] and in assay [14] was inactive. The AC50 in assay [9] is 50 µM (active); in assay [10], 12.7 µM (active).
Regarding `Cn1[nH]nnc1=S`, in [14], the call was inactive.
For the molecule `CCCCN(CCCC)SN(C)C(=O)Oc1cccc2c1OC(C)(C)C2`, the call in assay [1], in assay [2], in [3], in [4], in assay [5] and in assay [6] was inactive. The molecule was called inactive in assay [7], in assay [8], in assay [9], in assay [11], in assay [12] and in [13]. Moreover, in assay [14], the result was inactive. In addition, the AC50 in [10] is 10 µM (active).
Regarding `N#Cc1cc([N+](=O)[O-])ccc1N`, the molecule was classed as inactive in [14].
In the case of `c1ccc2c(c1)sc1ccccc12`, the call in assay [14], in [15], in assay [16] and in assay [17] was inactive.
